Whole data set: some 33,000 sequences, median “E-score (-0.5 to 0.5)” near -0.035, cut for the highest 2% near 0.35. The sample as a whole holds a higher share of the highest values than the screen did.
Molecular target: T1, Pdr3 (UniProt P33200)
T1 sequence: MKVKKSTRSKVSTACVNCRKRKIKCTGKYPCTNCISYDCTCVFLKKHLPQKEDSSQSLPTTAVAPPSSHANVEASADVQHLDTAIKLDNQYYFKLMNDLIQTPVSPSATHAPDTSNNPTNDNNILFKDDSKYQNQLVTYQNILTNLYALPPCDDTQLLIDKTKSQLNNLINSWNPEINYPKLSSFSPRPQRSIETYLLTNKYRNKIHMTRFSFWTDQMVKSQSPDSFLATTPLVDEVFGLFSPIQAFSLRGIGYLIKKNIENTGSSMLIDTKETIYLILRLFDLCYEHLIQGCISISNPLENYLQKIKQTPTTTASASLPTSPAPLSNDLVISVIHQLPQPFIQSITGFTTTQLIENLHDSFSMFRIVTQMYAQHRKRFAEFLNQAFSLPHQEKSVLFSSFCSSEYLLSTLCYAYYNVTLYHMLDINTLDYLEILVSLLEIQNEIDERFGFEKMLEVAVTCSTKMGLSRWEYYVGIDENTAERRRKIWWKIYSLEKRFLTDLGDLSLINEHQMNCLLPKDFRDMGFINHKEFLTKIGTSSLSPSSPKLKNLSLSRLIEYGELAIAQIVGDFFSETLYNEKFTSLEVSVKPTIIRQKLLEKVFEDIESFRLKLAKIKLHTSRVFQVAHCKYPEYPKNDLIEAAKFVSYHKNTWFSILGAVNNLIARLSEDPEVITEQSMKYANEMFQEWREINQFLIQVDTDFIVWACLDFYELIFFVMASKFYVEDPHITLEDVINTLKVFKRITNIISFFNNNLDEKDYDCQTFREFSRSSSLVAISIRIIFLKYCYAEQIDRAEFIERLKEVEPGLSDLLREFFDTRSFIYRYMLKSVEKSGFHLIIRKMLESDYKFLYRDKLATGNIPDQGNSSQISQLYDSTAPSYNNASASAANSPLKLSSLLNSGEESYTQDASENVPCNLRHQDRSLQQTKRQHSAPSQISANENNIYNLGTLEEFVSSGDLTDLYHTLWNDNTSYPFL
Assay: PBM E-score (8-mer binding enrichment) (E-score (-0.5 to 0.5)); higher = stronger / more preferred TF binding
Conditions: protein concentration: 200 nM; construct: GST-full length
Experimental: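 Universal 'all 10-mer' protein binding microarrays (Agilent AMADID 015681) probed with GST-tagged S. cerevisiae TFs (full-length or DBD) made by in vitro transcription/translation (PURExpress), about 100-200 nM. Bound TF was detected with fluorescent anti-GST. Each ungapped 8-mer (which stands for itself and its reverse complement) is scored by the PBM enrichment score (E-score), a modified Wilcoxon-Mann-Whitney statistic from -0.5 to +0.5, computed with the Universal PBM Analysis Suite. Scale: above 0.35 generally sequence-specific binding.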

Sequence	PBM E-score
CACCAAAA	-0.054
ACTAGAGG	-0.161
CACGGATA	0.373
CACAGAAA	0.0151
GTGGAAGA	-0.0507
CCTCTAAC	-0.199
CGCGCGCG	0.372
CTAACAGA	-0.028
AGGCACGC	0.049
ACCAAATA	0.0784
CCTTTCCC	0.235
CTTTCTAC	-0.16
GATCCACC	-0.0343
ATGGAAGG	-0.197
ATCCGGTA	0.168
GCCGTGGA	0.258
CCTTTCCA	-0.0113
TATCGCGA	0.258
CTGCGGGC	0.218
GCCACGGC	0.0607
AGGCAGCC	0.0506
CTATAAGC	-0.129
TCCGGGAA	0.386
CAGTTCCC	0.342
AGTGTCGA	0.0406
ATCTAGAG	-0.177

Sequence	PBM E-score
AAGCGAAG	-0.0806
AGCGACGG	0.258
AATGGTAG	-0.0896
GGGAACCC	0.133
AAGCCGGG	0.262
CGAACTTA	0.0051
ACCCGGTC	0.199
GGGACGGA	0.33
AAGCGCGT	-0.113
GCGCGGAA	0.464
ACGGATTA	0.217
ATGCGGAC	0.134
AGATGCGC	0.0125
TACGGACA	0.225
GCGTTAGC	-0.213
GCGGCCGC	0.35
TCAGTAAA	-0.00839
ACGCCGCA	0.181
ATGCCGGG	0.245
ACGGAAGG	0.397
GCCGTCAA	-0.048
ATGCTCTC	-0.108
AACTCGAC	0.0587
GAGGGTTA	-0.131
CTTTCCTC	-0.162
AGTTCCAG	-0.0101

Sequence	PBM E-score
CGGCTAAA	0.183
ACGGGTCG	0.227
GGAACCGA	0.406
ATGATGGC	0.0224
CAGGAAGG	-0.317
ATCCGTGA	0.306
CCGGGACA	0.376
TCCACGGA	0.477
AGGAAGTA	0.0507
ATAACGGG	0.0143
CATCCGCG	0.359
TAAACGAA	-0.0987
CAGCATGG	-0.00655
CGCACGGA	0.413
GTGGGAAC	-0.0738
TCGAGGCA	-0.123
AGAGGCAC	-0.154
ATCGACCA	-0.176
GTTCCAAA	-0.00321
CAGTGAGG	-0.309
AATCCTCA	-0.244
AATCCTAG	-0.108
CCACCATA	0.0173
CCCGCTCG	0.133
CCCCGGGA	0.417
GACTAACC	-0.2

Sequence	PBM E-score
ATGGATAC	-0.0299
ATGAGCTG	-0.0649
ACTCCGTA	0.13
CAAGGAAG	-0.0209
ATCACCCC	0.0523
TCCGGGCA	0.346
CATCCCCG	0.354
CCTTCCGC	0.38
ACTCTATG	0.0265
CTAAGAAC	0.165
GTCGGAAC	0.458
AATTCCAA	-0.0365
ATGTCGGC	-0.0499
CAGGCCAC	0.00119
GGGAAGAC	-0.0964
CCCCCGAA	-0.0602
CTTTCTGC	-0.0975
AGCTTCCC	-0.0703
GGTCCGAA	0.319
CATGCCGC	0.345
AGCCGGAT	0.391
TCAATAGA	-0.262
AGCCCTCA	-0.248
CACGGGAA	0.223
ATCTGCTA	-0.241
CGCAGATC	-0.0483

Sequence	PBM E-score
AGAGCGGA	0.229
AGGAAGCA	-0.16
ACACTAGT	-0.167
CGTACGGA	0.281
ACCGCGTC	0.0777
CGCGAAAA	0.096
CACGGATC	0.395
GTCGGCTA	0.0468
ACGGACTC	0.205
ACTAGGGA	-0.253
CGATTTCA	-0.0484
CACGGAGG	0.26
AATCCCGC	0.333
AGCCAGCT	-0.164
AGGAGAAT	-0.00643
GAATCACC	-0.027
GGGTCCGA	0.234
GACCTATA	0.0796
AGTCATGG	-0.234
AGCCGGTG	0.187
CCGATTCG	0.25
CACTTTAG	-0.149
AGAACGTA	-0.0336
ACGGCGGA	0.314
CCGGATAG	0.347
AATATTCC	0.362

Sequence	PBM E-score
TCGGCCGA	0.377
CGCTAAAA	0.00276
AGTTTCCC	0.0499
AGGAATAG	-0.072
CTCCGTAC	0.162
TAGTTGGA	-0.0882
CATAAAGG	-0.0331
CGGAACAG	0.466
CCGTACGA	0.00505
AACGGCTT	0.0106
CAGACGAA	0.199
AGGAATTC	-0.00951
ATGCTCAC	-0.048
ACGCTACC	-0.183
AGACGGAA	0.422
ATATCCCG	0.357
ACCAGGCG	-0.0145
CTCCGAAG	0.311
CGACCTCC	0.208
ACCGGAAT	0.411
CGGAACGA	0.464
CTCAGAAC	-0.135
CCAATGCC	0.0068
CCCGAAAA	0.191
ACACGGAA	0.438
AATCGACG	0.058

Sequence	PBM E-score
CCAAGCCA	-0.245
CGTTCGGA	0.414
GCTTTCAC	-0.107
GAGGAAAA	0.0256
AAATCTAT	-0.00749
AAGTTCCT	0.0364
AGTTCCTG	-0.0933
AATTCCCA	-0.171
AATTCCGT	0.449
CCGGGTTC	0.411
ATCAGCGG	0.364
ACTATCAC	-0.18
ATCCCGAA	0.308
GGTTCCGA	0.476
GAAACGGA	0.395
TAACGGGA	0.237
AAGCGAAA	-0.0467
ACGGTAGT	-0.00668
AAGAGTTC	-0.178
AGGAAGAA	-0.186
CAGGTGCA	0.0121
